Sampled rows, rich in hits. Any-hit rate of the full collection: about 4%.
C2C12 statin = suppression of simvastatin myotoxicity. C2C12 myotubes + simvastatin, ATP luminescence, 48 h; scaled: DMSO 0, geranylgeraniol control 100. rescue of ATP level, % at 7.49 µM. 330,000 compounds, 0.78% hits;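 active means mean ATP rescue above about 67%, or every replicate alone reaching that limit, limit read from the data, passing the limit was not always enough; inconclusive means no clear call, values can overlap the other calls; inactive means mean under the limit and some replicate under it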;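 further: myotubes were challenged with 10 µM simvastatin during compound exposure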
Wnt bcat act = Wnt/beta-catenin pathway activation | Wnt/beta-catenin reporter cell assay, activator, plate reader | AID 743398 | activation, % at 9.35 µM | 300,000 compounds, 1.2% hits; in the data active means activation above about 30%, passing the limit was not always enough; inconclusive means no clear call, values can overlap the other calls
MITF act = MITF TRPM1 promoter activation in melanoma cells. SK-MEL-5 TRPM1-promoter luciferase, 24 h; % of positive control, neutral wells = 0. activation, % at 12.5 µM. 300,000 compounds, 0.75% hits. AID 588334;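 active means mean activation of at least 80% with every replicate also reaching 80%; inconclusive means mean reaches 80% but some replicate falls short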
EBV LMP1 NFkB = Epstein-Barr LMP1 NF-kappaB reporter inhibition; LMP1-induced NF-kappaB luciferase reporter cells, luminescence; 350,000 compounds, 0.69% hits; inhibition, % at 12.5 µM; in the data active means inhibition above about 41%; inconclusive means no clear call, values can overlap the other calls
MITF TRPM1 inh = MITF TRPM1 promoter inhibition in SK-MEL-5 cells; SK-MEL-5 TRPM1 promoter luciferase, 24 h; 330,000 compounds, 0.83% hits; AID 488899; inhibition, % at 12.5 µM;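 active means mean inhibition across replicates of 60% or more, whatever share of single replicates reaches that level; inconclusive means some that reach 60%, reason not given; inactive means mean inhibition across replicates below 60%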
esBAF inh = inhibitors of esBAF chromatin remodeling in mouse ES cells | Bmi1-luciferase knock-in reporter, 24 h; 100% = twice the neutral-well signal | reporter increase, % at 12.5 µM | 350,000 compounds, 2% hits | AID 602393; in the data active means activation above about 40%; inconclusive means no clear call, values can overlap the other calls;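 further: a rise in the Bmi1 reporter signal indicates esBAF inhibition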
Numbers stand for hits; – = inactive; ? = inconclusive; · = no result given.

SMILES | C2C12 statin | Wnt bcat act | MITF act | EBV LMP1 NFkB | MITF TRPM1 inh | esBAF inh
NS(=O)(=O)c1cccc(NC(=O)c2cc(=O)c3ccccc3o2)c1 | – | – | – | – | – | –
O=C(Cc1ccc(Cl)cc1)Nc1ccncc1 | – | – | – | – | – | –
COc1ccccc1-c1cc(C(F)(F)F)nc(S(=O)(=O)CCCC(=O)NCc2ccc(F)cc2)n1 | · | – | – | – | 90.3 | ·
COc1ccc(C2=CC(=O)C[C@H](c3ccc(Cl)cc3)C2)cc1 | – | – | – | – | – | –
O=C(CCCCCn1c(=S)[nH]c2ccc(N3CCOCC3)cc2c1=O)NC1CCN(Cc2ccccc2)CC1 | – | – | – | – | – | –
CC(=O)NCCc1ccc(C(=O)COC(=O)c2cccs2)cc1 | – | – | · | – | · | –
O=[N+]([O-])c1ccc(S(=O)(=O)c2ccccc2)nc1 | – | – | – | 53 | 94 | –
Cn1ncc(Cl)c1C(=O)Nc1nc2ccc(Cl)cc2s1 | · | – | – | – | – | ·
Cc1cc(C)cc(N2CN=C3SCC(=O)N3C2)c1 | · | · | – | – | – | ·
CC(=O)c1c(C)[nH]c(C(=O)Nc2ccc(C)cn2)c1C | – | – | – | 58.1 | – | –
O=C(N/N=C/c1c(O)ccc2ccccc12)c1ccc(CO)nc1 | – | – | · | – | – | –
N#Cc1cc(-c2ccccc2)nnc1Sc1ccc(Cl)cc1 | 113 | · | – | – | – | –
NNCCc1ccccc1 | – | – | – | – | – | 62.9
CC(C)c1ccc(NC(=O)c2ccccc2NC(=O)C2CCCCC2C(=O)O)cc1 (stereo not given) | – | 35 | – | – | – | 64
COc1cccc2cc(C(=O)N3CC(C)OC(C)C3)c(=O)oc12 (stereo not given) | – | – | – | – | – | –
COC(=O)C1(C(=O)OC)NOC2C(=O)N(c3ccc(Cl)cc3Cl)C(=O)C21 (stereo not given) | 134 | – | – | – | – | –
COc1ccc(OC)c(NC(=O)CN(C)CC(=O)Nc2ccccc2Cl)c1 | – | – | – | – | – | –
O=C(Nc1ccc(F)cc1)NC1CCCCCCC1 | – | – | 105.2 | – | – | 59.1
Oc1ccc(CN2CCCCC2)c2cccnc12 | – | – | – | – | – | –
CCOC(=O)CN(C(=O)CSc1nnc(-c2ccncc2)n1CCCOC)c1ccccc1 | · | · | – | – | – | ·
O=[N+]([O-])c1cc(Cl)ccc1-c1nc(-c2ccccc2)no1 | · | 51 | – | – | – | ·
O=C(Nc1ccc([N+](=O)[O-])cc1)C(=O)Nc1cccc(C(=O)O)c1 | – | – | – | 90 | · | –
O=C(Nc1ccc(F)cc1)c1ccccc1NC(=O)C1CCCCC1C(=O)O (stereo not given) | – | – | · | – | – | –
CC1=NN(c2nc(-c3ccc(C)cc3)cs2)C(=O)C1N=Nc1ccccc1O (stereo not given) | · | – | – | – | 69 | ·
COC(=O)Cn1c2nc3ccccc3nc2c2cccc(C)c21 | – | – | – | · | – | –
SMILES | C2C12 statin | Wnt bcat act | MITF act | EBV LMP1 NFkB | MITF TRPM1 inh | esBAF inh
O=[N+]([O-])c1cc(C=NN2CCCCCC2)ccc1Cl | – | 40.1 | – | – | – | 73.8
O=[N+]([O-])c1cc(/C=N/NC(=S)Nc2ccccc2Cl)ccc1Cl | – | – | – | – | ? | 45.6
CC1(C)CC(=O)C=C(NCCN2CCN(C(=S)Nc3ccc(F)cc3)CC2)C1 | – | – | – | – | – | –
CNC[C@H]1Oc2cc(-c3cccnc3)ccc2S(=O)(=O)N([C@H](C)CO)C[C@@H]1C | – | · | · | · | · | –
O=C(COc1ccc2c(c1)CCC2)Nc1ccccn1 | – | – | – | – | – | 51
O=S(=O)(NC1=NCCC1)c1ccc(F)cc1 | 106.8 | · | – | – | – | –
COc1ccc(CN(C)C[C@@H]2OCCCC[C@H](C)Oc3ccc(NC(=O)c4ccccc4)cc3C(=O)N([C@@H](C)CO)C[C@@H]2C)cc1 | · | · | · | · | · | –
CCNC(=O)/C(=C\c1ccc2c(c1)OCO2)NC(=O)c1ccc(Br)cc1 | · | · | – | – | – | ·
C[C@H]1CN([C@@H](C)CO)C(=O)Cc2cc(NS(=O)(=O)c3ccc(Cl)cc3)ccc2O[C@@H]1CN(C)CC1CCCCC1 | 112 | · | · | · | · | –
CC(C)(C)c1ccc(C(=O)NC(=S)NCc2ccco2)cc1 | – | – | – | – | – | –
CCc1nonc1NC(=O)c1oc2ccc(C)cc2c1C | – | – | – | – | – | –
CC1Sc2ccc(C(=O)Nc3ccccc3OC(F)F)cc2NC1=O (stereo not given) | · | 34.9 | – | – | – | ·
COc1ccc(C(=O)NN/C(C)=C/C(=O)c2ccccc2)cc1 | – | – | · | – | – | –
O=C(NC(=S)Nc1cccc([N+](=O)[O-])c1)c1ccccc1 | · | 32 | · | – | – | ·
CC1(C)CC(NS(=O)(=O)c2ccc(F)cc2)CC(C)(C)N1 | – | – | – | 43 | – | –
N=c1n(CC(=O)c2ccc([N+](=O)[O-])cc2)c2ccccc2n1Cc1ccccc1 | · | · | – | – | 85 | ·
CC1CCN(C(=O)CSc2nc3ccccc3[nH]2)CC1 | – | – | ? | – | – | 51
Cc1sc2nc(SCC(=O)NCCO)n(C)c(=O)c2c1C | · | – | – | – | – | ·
COc1ccc(C(=O)c2cn[nH]c2-c2cc(C)ccc2O)cc1 | – | – | – | – | – | –
COc1cc(/C=C(/C#N)C(=O)Nc2ccccc2)ccc1OCc1ccc(C(=O)O)cc1 | – | – | – | – | – | –
CCOC(=O)c1cnn(-c2ccccc2)c1NC(=O)c1ccccc1C | – | 39 | – | – | – | –
Nc1ccc(-c2nc3ccc([N+](=O)[O-])cc3[nH]2)cc1 | · | 59 | – | – | – | ·
COc1ccc(NC(=O)CN2CCCC2)cc1 | – | – | · | – | – | –
CCOC(=O)C1=C(C)Nc2ncnn2C1c1ccccc1F (stereo not given) | 80.5 | · | – | – | – | –
O=C(Nc1cc2c(cc1Cl)OCCO2)c1ccco1 | – | · | · | – | – | –
SMILES | C2C12 statin | Wnt bcat act | MITF act | EBV LMP1 NFkB | MITF TRPM1 inh | esBAF inh
COc1cc2[nH]c(=O)n(Cc3ccc(C(=O)NCCCN4CCC(C)CC4)cc3)c(=O)c2cc1OC | – | · | · | – | – | –
O=C(Nc1cccc(Cl)c1)c1cnc[nH]1 | – | – | – | – | – | 58
Cc1cc(O)c(NC(=O)c2ccco2)cc1C | – | – | – | – | – | 47
CCC(=O)N1CCN(c2nc3ccccc3s2)CC1 | · | · | – | – | – | ·
O=C(CC(=O)c1cc(Cl)ccc1O)c1ccccc1 | – | – | – | – | – | 49
COc1ccc(S(=O)(=O)Nc2ccc3c(c2)CC(=O)N([C@@H](C)CO)C[C@@H](C)[C@H](CN(C)Cc2ccc(Cl)c(Cl)c2)O3)cc1 | ? | · | · | · | · | –
COCCNC(=O)c1cc2oc3ccccc3c2n1C | – | – | · | – | – | 72
O=C1CCC(C(=O)N2CCCC(C(=O)c3ccc4ccccc4c3)C2)=NN1 (stereo not given) | – | – | – | – | – | –
